About 510 (0.14%) of roughly 360,000 compounds were called active. Many of the other results were omitted from the sample, so actives are more common in it than they were. Unmarked numbers belong to inactive results.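 Rule for the calls: active = mean normalized replicate activity at least 40 and at least half of replicates scoring 40 or more; inconclusive = only one of the two criteria met; inactive = mean below 40 and under half of replicates reaching 40.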

Sequence of DNA repair and recombination protein RAD54-like (Homo sapiens) (Q92698 whole entry, looked up): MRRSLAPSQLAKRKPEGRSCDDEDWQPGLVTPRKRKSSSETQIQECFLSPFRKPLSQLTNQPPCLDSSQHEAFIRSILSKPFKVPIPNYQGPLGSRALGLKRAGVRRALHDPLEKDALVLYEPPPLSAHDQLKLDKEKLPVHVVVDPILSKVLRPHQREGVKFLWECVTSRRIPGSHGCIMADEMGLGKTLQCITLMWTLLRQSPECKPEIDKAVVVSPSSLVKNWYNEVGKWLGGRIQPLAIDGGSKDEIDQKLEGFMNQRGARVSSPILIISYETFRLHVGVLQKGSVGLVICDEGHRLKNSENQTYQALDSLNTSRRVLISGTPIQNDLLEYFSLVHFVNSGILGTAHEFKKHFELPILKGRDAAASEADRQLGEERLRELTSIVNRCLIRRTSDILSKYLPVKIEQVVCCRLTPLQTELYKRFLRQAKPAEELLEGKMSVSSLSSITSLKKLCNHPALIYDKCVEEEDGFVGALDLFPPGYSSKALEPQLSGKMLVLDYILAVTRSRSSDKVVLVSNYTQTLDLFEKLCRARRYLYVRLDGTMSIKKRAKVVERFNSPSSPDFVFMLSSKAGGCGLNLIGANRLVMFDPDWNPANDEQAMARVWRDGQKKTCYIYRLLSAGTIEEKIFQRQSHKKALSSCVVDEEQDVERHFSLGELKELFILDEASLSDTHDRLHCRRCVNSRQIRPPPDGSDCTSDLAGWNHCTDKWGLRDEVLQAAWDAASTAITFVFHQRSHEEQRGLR

The test addresses DNA repair and recombination protein RAD54-like (Homo sapiens) (UniProt Q92698). Nature of the test: inhibitors of human RAD54 branch migration, primary screen, biochemical, fluorescence, single point (AID 602329).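 Note: 0% = median of neutral control wells and 100% = median of positive control wells; inhibitors cause a drop in the FAM fluorescence signal.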 The conditions noted are these: RAD54 Holliday junction branch migration, FAM/BHQ fluorescence; at 10.4 µM; stronger effect = higher value.
Regarding `COc1cccc(NC(=O)Nc2ccc3c(c2)C(=O)N(C)C[C@@H](OC)[C@H](C)CN(CC2CC2)[C@H](C)CO3)c1`, the inhibition was 8.71%.

With `C[C@H](CO)N1C[C@H](C)[C@H](CN(C)C)Oc2ncc(-c3ccncc3)cc2C1=O`, the inhibition was 8.42%.

Consider `C[C@@H](NC(=O)C[C@H]1C[C@H]2c3cc(NC(=O)C4CCOCC4)ccc3O[C@H]2[C@@H](CO)O1)c1ccccc1`, for which the inhibition is -0.474%.

Regarding `COCc1cn(CC[C@@H]2CC[C@@H](NC(=O)Nc3ccc(C(F)(F)F)cc3)[C@H](CO)O2)nn1`, the inhibition was -5.23%.

For the compound `CCNC(=O)C[C@@H]1CC[C@@H]2[C@@H](COc3ccc(NC(=O)c4cccc(C(F)(F)F)c4)cc3C(=O)N2C)O1`, the inhibition is 7.26%.

For the compound `O=C1CCN(CCCc2ccccc2)CCN1CCO`, the inhibition is -1.44%.

For the compound `CCCNC(=O)C[C@@H]1CC[C@@H]2[C@H](COc3ccc(NC(=O)c4cc(F)cc(F)c4)cc3C(=O)N2C)O1`, the inhibition was 1.51%.

As to `C[C@@H]1CN([C@@H](C)CO)C(=O)c2cccc(NS(=O)(=O)c3ccccc3)c2O[C@@H]1CN(C)S(=O)(=O)c1ccc(F)cc1`, the inhibition was -8.79%.

For `CC(=O)N(C)C[C@H]1Oc2cc(C#Cc3ccccc3F)ccc2S(=O)(=O)N([C@H](C)CO)C[C@@H]1C`, the inhibition is 2%.

For `COc1ccc(NC(=O)Nc2ccc3c(c2)CC(=O)N([C@@H](C)CO)C[C@H](C)[C@H](CN(C)C(=O)Nc2ccc4c(c2)OCO4)O3)cc1`, the inhibition was -3.32%.

In the case of `Cc1ccc2nc3c(cc(C(=O)NCCc4ccccc4)c(=N)n3CC3CCCO3)c(=O)n2c1` (stereo unspecified), the inhibition is 12.1%.

Regarding `Cc1cccc(N(C)C(=O)c2cc3c(=O)[nH]c4ccc(C)cc4c3s2)c1`, the inhibition was -5.82%.

Take `CCN(C[C@@H]1[C@@H](c2ccccc2)[C@H](CO)N1C(C)=O)C(=O)NC(C)C`: the inhibition was -5%.

On to `COC(=O)C[C@H]1CC[C@H]2[C@H](COc3ccc(NC(=O)C4CC4)cc3C(=O)N2C)O1`, for which the inhibition is -2.57%.

In the case of `CN(C)C(=O)C[C@@H]1C[C@@H]2c3cc(NC(=O)NC4CCCCC4)ccc3O[C@@H]2[C@H](CO)O1`, the inhibition is -2.4%.

For the compound `CCCCCn1c(=O)c(C(=O)OCC)c(Cl)c2ccccc21`, the inhibition was 0.614%.

As to `CO[C@H]1CN(C)C(=O)c2ccc(NC(=O)C3CCOCC3)cc2OC[C@H](C)NC[C@H]1C`, the inhibition was -0.243%.

As to `CC1CCN(CCCn2c(SCC(=O)NC3CCCC3)nc3ccccc3c2=O)CC1`, the inhibition is -8.12%.

`CCOCCCNC(=O)c1cc2c(=O)n3ccccc3nc2s1`: the inhibition is 10.2%.

In the case of `CCCC#Cc1ccc2c(c1)O[C@H](CN(C)C(=O)c1ccncc1)[C@H](C)CN([C@H](C)CO)S2(=O)=O`, the inhibition was 12.3%.

Consider `C#CCOCCOCCOCCNc1nc(N2CCN(C(=O)C([C@@H](C)O)n3cc([C@@H](N)CCCCN)nn3)CC2)nc(N2CCN(C(=O)[C@H](CCCCN)n3cc(CN)nn3)CC2)n1` (stereo partly specified), for which the inhibition was 69.5% (active).

As to `CC1CCN(C(=O)CCNC(=O)c2ccccc2)CC1`, the inhibition was -8.53%.

With `C[C@H](CO)N1C[C@H](C)[C@@H](CN(C)S(=O)(=O)c2ccc(Cl)cc2)Oc2ccc(NS(=O)(=O)c3cn(C)cn3)cc2C1=O`, the inhibition was -4.21%.

Turning to `O=C(Nc1cc(F)ccc1F)N1C[C@H]2[C@@H](c3ccccc31)[C@@H](CO)N2C(=O)c1ccccc1`, the inhibition was 8.71%.

Consider `O=C(NCCCN1CCOCC1)c1cc(-c2ccccc2F)no1`, for which the inhibition is -15.8%.

Regarding `Cc1nc2ccccc2c2oc(C(=O)NCCCN3CCC(C)CC3)cc12`, the inhibition is 55.2% (active).

For `CCNC(=O)C[C@@H]1CC[C@@H]2[C@H](COC[C@H](O)CN2S(=O)(=O)c2ccc(Oc3ccccc3)cc2)O1`, the inhibition was -6.18%.

`COc1ccc(NC(=O)Nc2ccc3c(c2)CC(=O)N([C@@H](C)CO)C[C@H](C)[C@@H](CN(C)CC2CCCCC2)O3)cc1`: the inhibition is 3.95%.

As for `CC1CCc2sc3nc(N4CCN(CCO)CC4)n4ncnc4c3c2C1` (stereo unspecified), the inhibition was 53.7% (active).

On to `O=C(NCCCN1CCOCC1)c1cc(-c2cccc(O)c2)on1`, for which the inhibition was 10.7%.

On to `CN1c2ccc(-c3cccc(C#N)c3)cc2[C@@H]2[C@@H](CCN2C(=O)NC2CCCCC2)[C@@H]1CO`, for which the inhibition was -3.76%.

Regarding `CO[C@@H]1CN(C)C(=O)c2ccc(NC(=O)C3CCCC3)cc2OC[C@H](C)NC[C@@H]1C`, the inhibition is 4.25%.

`C[C@@H]1CN([C@@H](C)CO)C(=O)c2ccccc2-c2ccccc2CO[C@H]1CN(C)C(=O)Nc1ccccc1`: the inhibition was 2.07%.

As for `O=C(C[C@H]1CC[C@@H](NC(=O)c2ccccc2)[C@@H](CO)O1)NCc1ccncn1`, the inhibition is -7.18%.

As for `CCCC#Cc1ccc([C@@H]2[C@H](CO)N3CCCCN(S(=O)(=O)c4ccccc4F)C[C@@H]23)cc1`, the inhibition is 6.77%.

For the compound `COCC(=O)Nc1ccc2c(c1)[C@@H]1C[C@H](CC(=O)NCc3cc(F)ccc3F)O[C@@H](CO)[C@@H]1O2`, the inhibition is -1.13%.

With `C[C@@H]1CN([C@H](C)CO)C(=O)c2cccc(NS(=O)(=O)c3ccc(F)cc3)c2O[C@@H]1CN(C)S(=O)(=O)c1ccccc1`, the inhibition is 2.48%.

For `C#Cc1ccc([C@H]2C=C(C(=O)O)O[C@@H](OCC)[C@@H]2CCCO)cc1`, the inhibition is -9.94%.

On to `COCCCn1c(C(=O)NC2CCCCC2)cc2c(=O)n3cccc(C)c3nc21`, for which the inhibition is -1.16%.

Turning to `COc1ccc(-c2ccc3c(c2)[C@H]2[C@H](CCN2C(=O)c2ccc4c(c2)OCO4)[C@@H](CO)N3)cc1`, the inhibition was -2.22%.

On to `CN1c2ccc(-c3ccccc3)cc2[C@@H]2[C@@H](CCN2C(=O)c2ccccc2F)[C@@H]1CO`, for which the inhibition was 4.56%.

As to `Cc1ccc(S(=O)(=O)c2cc3c(=O)n4cccc(C)c4nc3n(CCc3ccccc3)c2=N)cc1C`, the inhibition is 0.033%.

In the case of `CCOc1ccc(OCCSc2nc3ccccc3n2CC(=O)O)cc1`, the inhibition was -7.61%.

Turning to `C[C@@H]1CN([C@@H](C)CO)C(=O)Cc2cc(NC(=O)Nc3ccc(C(F)(F)F)cc3)ccc2O[C@H]1CN(C)C(=O)Nc1ccc(F)cc1`, the inhibition was 0.667%.

With `O=C(Nc1ccc(F)cc1)N1CCCCN2[C@H](CO)[C@H](c3ccc(-c4ccncc4)cc3)[C@@H]2C1`, the inhibition was -8.07%.

On to `C[C@@H]1CN([C@@H](C)CO)C(=O)c2cc(NC(=O)CCN3CCOCC3)ccc2O[C@@H]1CN(C)S(=O)(=O)c1ccccc1`, for which the inhibition is 5.08%.

As for `C/C=C/c1ccc2c(c1)O[C@H](CN(C)C(=O)CN(C)C)[C@H](C)CN([C@@H](C)CO)S2(=O)=O`, the inhibition is -12.5%.

`CC(C)NC(=O)N(C)C[C@H]1Oc2ncc(-c3ccccc3F)cc2C(=O)N([C@@H](C)CO)C[C@@H]1C`: the inhibition was -5.71%.

For `CC(C)NC(=O)N(C)C[C@H]1OCCCC[C@H](C)Oc2ccc(NC(=O)Nc3ccc4c(c3)OCO4)cc2C(=O)N([C@H](C)CO)C[C@@H]1C`, the inhibition was -0.838%.

For the compound `COC(=O)[C@@H]1[C@@H](CO)[C@@H]2Cn3c(ccc(-c4ccccc4)c3=O)[C@@H]2N1C(=O)C1CC1`, the inhibition was -7.82%.

`C[C@@H](O)C#Cc1ccc([C@H]2[C@H](CO)N3CCCCN(C(=O)c4ccc5c(c4)OCO5)C[C@@H]23)cc1`: the inhibition is 1.48%.

What is called inhibition is the relative decrease from the control value, in per cent.

The values are drawn from PubChem BioAssay AID602329 (Broad Institute, 2012).
